Screening results deposited in PubChem by Buhrlage Lab, Dana-Farber Cancer Institute and Novartis Institutes for BioMedical Research (Cambridge, Mass).
In the library only some 13% were active in any assay of this set; here they are far more common.
USP30 inh – inhibitors of human USP30 deubiquitinase; Ubiquitin carboxyl-terminal hydrolase 30 (Homo sapiens), Q70CQ3; purified USP30, Ub-rhodamine cleavage fluorescence; inhibition, % at 25 µM; 47,000 compounds, 5.3% hits; AID 1645860, 2021
Target sequence (Q70CQ3 whole entry, looked up): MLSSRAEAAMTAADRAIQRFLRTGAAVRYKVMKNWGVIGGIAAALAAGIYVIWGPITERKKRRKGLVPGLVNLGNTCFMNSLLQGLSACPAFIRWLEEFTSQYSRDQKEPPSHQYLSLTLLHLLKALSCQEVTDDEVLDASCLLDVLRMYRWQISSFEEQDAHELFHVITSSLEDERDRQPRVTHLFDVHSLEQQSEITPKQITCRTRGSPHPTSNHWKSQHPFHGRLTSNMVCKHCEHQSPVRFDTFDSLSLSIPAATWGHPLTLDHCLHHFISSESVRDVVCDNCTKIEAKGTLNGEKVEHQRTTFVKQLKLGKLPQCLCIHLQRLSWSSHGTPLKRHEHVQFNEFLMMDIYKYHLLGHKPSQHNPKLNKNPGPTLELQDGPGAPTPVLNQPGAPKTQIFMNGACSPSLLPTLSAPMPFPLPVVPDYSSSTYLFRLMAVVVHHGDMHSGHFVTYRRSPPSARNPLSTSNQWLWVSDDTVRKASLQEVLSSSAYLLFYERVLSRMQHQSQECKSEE
USP17 block – inhibitors of human USP17 deubiquitinase. purified USP17, Ub-rhodamine cleavage fluorescence, 3 h. inhibition, % at 50 µM. 47,000 compounds, 6.5% hits. AID 1645855, 2021
USP8 inh – inhibitors of human USP8 deubiquitinase; AID 1645853, 2021; purified USP8, Ub-rhodamine cleavage fluorescence, 30 min; Ubiquitin carboxyl-terminal hydrolase 8 (Homo sapiens), P40818; inhibition, % at 20 µM; 47,000 compounds, 4.2% hits
USP28 block – inhibitors of human USP28 deubiquitinase; Ubiquitin carboxyl-terminal hydrolase 28 (Homo sapiens), Q96RU2; purified USP28, Ub-rhodamine cleavage fluorescence, 30 min; inhibition, % at 25 µM; 47,000 compounds, 3% hits
USP10 block – inhibitors of human USP10 deubiquitinase | inhibition, % at 20 µM | 47,000 compounds, 1.1% hits | purified USP10, Ub-rhodamine fluorescence, 60 min
* = called active by the depositor; · = no result shown. Cut-off read from the data, not from the text of the source: active = inhibition above about 30%; inactive = the rest.

SMILES	USP30 inh	USP17 block	USP8 inh	USP28 block	USP10 block
CCCS(=O)(=O)N1CCN(C2CCN(Cc3ccccc3)CC2)CC1	-3	-5	-10	-6	-1
O=C(c1ccccc1F)N1CCN(c2nc(-c3ccc(Cl)cc3)no2)CC1	44*	-6	-1	9	3
O=c1c2[nH]c3ccc(Cl)cc3c2ncn1CCc1ccccc1	-1	2	13	-7	4
CC(=O)Nc1ccc(C(=O)N2CCC3(CC2)CO[C@@H]2c4ccccc4OC(C)(C)[C@H]2C3)cn1	-3	-18	-42	-12	-1
CCOC(=O)c1cn(C2CC2)c2cc(N3CCNCC3)c([N+](=O)[O-])cc2c1=O	58*	-7	-125	36*	0
O=C(COC(=O)c1ccc2[nH]c3c(c2c1)CCCC3)Nc1ccccc1Cl	-2	11	14	7	1
CCc1nc(SCc2ccccc2Cl)c2oc3ccccc3c2n1	8	11	11	2	2
CCOc1cc(N2CCOCC2)c(OCC)cc1NC(=O)COC(=O)c1ccc2ncsc2c1	2	4	3	-3	-1
CC(C)c1nc(-c2ccc3c(c2)nnn3CCN2CCOCC2)no1	-20	-7	-5	-11	-4
Cc1ccc(C)c2[nH]c(=O)c(CN(CC3CCCO3)S(=O)(=O)c3ccccc3Cl)cc12 (stereo unspecified)	33*	14	19	20	3
CN1C(=O)OC[C@@H]2CCN(S(=O)(=O)c3ccc4ccccc4c3)C[C@H]21	0	6	14	6	2
CCn1c(CN2CCCC(c3nc(-c4cccnc4)n[nH]3)C2)nc2ccccc21 (stereo unspecified)	-20	-42	-170	71*	-4
COc1ccc(Nc2nc(C(=O)NCc3ccccc3)cc3occc23)cc1	-12	57*	55*	24	15
CC(=O)Nc1ccc(NC(=O)C2CCC(CNS(=O)(=O)c3ccc(F)cc3)CC2)cc1 (stereo unspecified)	31*	9	25	18	10
O=C(CSc1nnc(-c2cccnc2)o1)Nc1ccc(F)cc1	27	16	16	3	0
O=c1c2cnc3nc(-c4cccnc4)nn3c2ccn1CCc1ccccc1	19	51*	6	8	1
CC(=O)Nc1ccc(C(=O)OCc2cc(=O)n3c4c(sc3n2)CCCC4)cc1	22	37*	-1	24	1
CN1C(=O)COc2cc(-c3noc(C(=O)NC4CCCCCC4)n3)ccc21	56*	7	11	0	-4
CC1CCN(c2c(S(=O)(=O)c3ccccc3)cnc3ccc(F)cc23)CC1	7	-3	-9	3	4
CC(C)[C@@H](C(=O)O)n1c(=O)[nH]c2ccccc2c1=O	0	-3	2	-10	8
O=C(NCc1ccc(F)cc1)Nc1ccc(-c2nnc(-c3ccccc3)o2)cc1	·	72*	4	·	5
Cc1ccc(-c2cnc(C3CC3)o2)cc1S(=O)(=O)Nc1ccc(F)c(Cl)c1	2	66*	4	29	39*
COc1ccccc1NC(=O)c1cc2c(C)nn(Cc3ccccc3)c2s1	0	70*	-226	20	1
COC(=O)c1ccc(CNC(=O)c2cccc(S(=O)(=O)N3c4ccccc4CC3C)c2)cc1 (stereo unspecified)	20	-7	-5	-145	0
Cc1cccc(OCC(=O)N(C)Cc2cc(=O)[nH]c3ccccc23)c1	27	22	30*	14	1
SMILES	USP30 inh	USP17 block	USP8 inh	USP28 block	USP10 block
Cn1c2ccccc2c(=O)c2c(=O)n(-c3ccccc3)c(-c3ccc(Cl)cc3)nc21	27	19	27	16	3
COc1ccccc1Nc1ncc(C(=O)N(C)Cc2ccccc2)c2ccccc12	-121	23	69*	-18	-6
O=C(NCCc1nc2ccccc2[nH]1)c1[nH]nc2c1CCc1ccccc1-2	45*	10	14	18	-2
O=C(CCc1nc2sc3c(c2c(=O)[nH]1)CCCCC3)Nc1ccc(F)cc1F	-263	-173	42*	-42	-6
O=C(NCCCN1CCOCC1)c1cc2ccccn2n1	-16	-11	0	-12	1
O=C1C(O)=C(c2ccccc2)C2CCCN12 (stereo unspecified)	32*	-26	2	-8	3
O=C(Nc1ccc(Cl)cc1Cl)c1ccn(COc2ccccc2F)n1	45*	36*	20	18	0
Cc1[nH]c2ccccc2c1C(=O)CSc1nnc(-c2cccc(S(=O)(=O)N3CCOCC3)c2)n1-c1ccc(F)cc1	1	19	20	0	-1
CCc1noc(-c2ccc(OCC(=O)Nc3ccccc3C(C)C)cc2)n1	25	41*	-21	-9	1
CC(NC(=O)COc1ccc2ccccc2c1)C(=O)O (stereo unspecified)	2	0	7	-8	0
COc1ccccc1NC(=O)Cn1c(N2CCOCC2)nc2cc(C)n(C)c2c1=O	12	-18	-12	-13	-1
CCOCCCn1c(SCC(=O)Nc2ccccc2C(F)(F)F)nc2ccccc2c1=O	55*	44*	0	18	3
CCCCOc1ccc(C(=O)NC2(c3nc(-c4cccnc4)no3)CCCCC2)cc1	32*	17	16	10	10
COc1ccc(CC(=O)N(C)c2nnc(C34CC5CC(CC(C5)C3)C4)s2)cc1	-56	-6	-4	-1	3
COc1cc(Cl)c(C)cc1NC(=O)Cn1c(=O)n(CC(=O)NCc2ccco2)c(=O)c2ccccc21	28	50*	64*	39*	43*
CC1=C(C(=O)NCc2ccccc2)C(c2cccc(OCc3ccccc3)c2)n2ncnc2N1 (stereo unspecified)	-9	0	-7	-3	12
CCSc1ncc2c(=O)n(CC(=O)Nc3ccccc3C(F)(F)F)cnc2n1	-68	-30	-27	-36	-5
COc1ccc(-c2csc3ncnc(OCC(=O)Nc4ccc5c(c4)OCO5)c23)cc1OC	-8	18	7	7	2
CC(C)c1ccc(OCC(=O)Nc2nonc2-c2ccccc2)cc1	11	16	11	7	10
O=C(CC1C(=O)Nc2nc3ccccc3n21)Nc1ccccc1 (stereo unspecified)	15	7	18	9	26
O=C(CCc1ccccc1)N1CCN(c2nc3c(Cl)cccc3s2)CC1	38*	26	16	21	12
Cc1ccc(-c2nc(NC(=O)Nc3ccc(Cl)cc3)sc2C)cc1	15	60*	10	0	15
O=C(c1ccco1)N(Cc1c(F)cccc1Cl)c1ccccn1	-20	-17	-15	-17	-5
Cc1cc(C)n(-c2ccc(C(=O)NCc3cn4cc(C(F)(F)F)cc(Cl)c4n3)cc2)n1	0	37*	-3	19	-2
COc1ccc(-n2c(=O)c3ccc(C(=O)NCCc4ccccc4)cc3n(CC(=O)NCc3ccco3)c2=O)cc1	-12	60*	6	15	44*
